Test results taken from PubChem BioAssay AID1814 (Broad Institute, 2009).
Hit rate of the full screen: of about 300,000 compounds, about 22,000 (7.3%) were called active. Inconclusive results (about 2%) are left out. Many of the other results were omitted from the sample, so actives are more common in it than they were. A number with no mark means an inactive call. Rule as the data show it: active = activity score below about -60%; inconclusive = mostly about -28% to -61%; inactive = positive scores.

Test: Activators working through SNCA 5'UTR binding (MLPCN) (AID 1814)
Conditions: alpha-synuclein 5'UTR reporter, activators screen; hits give low values; tested at 7.5 µM

SMILES | activity score
Cc1ccc(-c2csc(NC(=O)Cc3cccs3)n2)cc1C | -200% (active)
NC(=O)c1ccccc1N=Cc1ccc2ccccc2c1 | -211% (active)
OC(c1nnc(-c2ccccc2)o1)c1cccs1 (stereo not given) | -90.8% (active)
CC(c1ccccn1)N(C)C(=O)c1ccc2nc(Cc3cccc(Cl)c3)oc2c1 (stereo not given) | -80.8% (active)
N/C(=N\OC(=O)CCC1CCCCC1)c1ccccn1 | -180% (active)
CCOC(=O)CSC1=C(C#N)C(c2sccc2C)CC(=O)N1 (stereo not given) | 75%
COc1ccccc1N1CCN(C(=O)c2cc(=O)c3cc(C)cc(C)c3o2)CC1 | 78.3%
O=C1c2ccccc2C(=O)c2c1cccc2N1CCN(CCO)CC1 | -64.5% (active)
CC(=C/c1ccccc1)/C=N/NC(=O)c1cc(C)oc1C | -125% (active)
CS(=O)(=O)N1CCc2nc(-c3ccccc3)sc2C1 | -90.2% (active)
Cc1nn(CCOc2ccccc2)c(=O)n1-c1ccccc1F | -99.2% (active)
O=C(Nc1ccc(N2CCOCC2)nc1)c1c(F)cccc1F | -91.2% (active)
COc1ccccc1NC(=O)c1ccc(C)s1 | -227% (active)
c1ccc(-c2csc(N3CCc4ccccc4C3)n2)cc1 | -117% (active)
CC(C)(C)c1csc(NC2=NS(=O)(=O)c3ccccc32)n1 | -127% (active)
O=C(Nc1ncccc1O)c1ccc(C(=O)c2ccccc2)cc1 | -507% (active)
COCCNC(=O)c1ccc2nc(Cc3ccc(OC)c(OC)c3)oc2c1 | -80.1% (active)
CCOC(OCC)c1ccc(/C=C\c2nccc(N)n2)cc1 | -117% (active)
CCS(=O)(=O)n1nc(-c2ccccc2)nc1SCc1ccccc1 | -118% (active)
CCS(=O)(=O)Nc1ccc(C(=O)NCCSc2ccccc2)cc1 | -92.6% (active)
COc1ccc(NC(=O)c2cc(-c3ccc(C)cc3)on2)cc1 | -154% (active)
Cn1c(COc2ccc(Cl)cc2)nc2ccccc2c1=O | -91.8% (active)
Cc1cc(/C=N/NC(=O)c2cccnc2)c(C)n1CC(C)C | -116% (active)
CCOC(=O)c1cnc2[nH]c3ccccc3n2c1=O | -85.9% (active)
O=C1Nc2ccccc2C12Nc1ccccc1S2 (stereo not given) | -83.2% (active)
O=C(/C=C/c1ccc(Cl)cc1Cl)NCc1ccco1 | -119% (active)
Cc1cccc(-[n+]2c(-c3cccc(Br)c3)[nH]c3nc4ccccc4nc32)c1 | 73.9%

SMILES | activity score
O=C(CSc1nnnn1C1CCCC1)N1CCCCC1 | -88% (active)
Cc1ccc(N)cc1-n1c(C)ccc1C | -77.6% (active)
CC(C)(C)c1ccc(C(=O)NCc2ccco2)cc1 | -180% (active)
CNc1[nH]ncc1[N+](=O)[O-] | -74.2% (active)
Cc1c(C(=O)NC2CCCCC2)oc2ccccc12 | -82.5% (active)
Cc1csc(NC(=O)C2=COCCO2)n1 | -132% (active)
Cc1ccc2nc(-c3ccc(NC(=O)CN(C)S(=O)(=O)c4ccccc4)cc3)sc2c1 | -67.2% (active)
Cc1nn(-c2ccc([N+](=O)[O-])cc2)c(N)c1-c1ccccc1 | -143% (active)
O=C(NNC(=S)Nc1ccc(Br)cc1Cl)c1ccco1 | -157% (active)
COC(=O)c1sc(NC(=S)NC(=O)c2ccc(C)cc2)nc1C | -102% (active)
Cc1ccc(N/N=C2\COC(C)(C)CC2=O)cc1 | -141% (active)
Cc1cccc(NC(=S)Nc2ccc(Cl)c(Cl)c2)c1 | -115% (active)
COc1ccc(/C=N/Nc2nc3ccccc3o2)cc1OC | -162% (active)
c1ccc(CCN2CN=C(Nc3nc4ccccc4o3)NC2)cc1 | -174% (active)
Cc1ccnc(NC(=O)c2ccc(NC(=O)c3ccco3)cc2)c1 | -164% (active)
Cc1ccc(NC(=O)c2ccn(C(=O)Nc3ccccc3)n2)c(C)c1 | -69.3% (active)
CC[C@]1(O)CC2CN(CCc3c([nH]c4ccccc34)[C@@](C(=O)OC)(c3cc4c(cc3OC)N(C=O)[C@H]3[C@@](O)(C(=O)OC)[C@H](OC(C)=O)[C@]5(CC)C=CCN6CC[C@]43[C@@H]65)C2)C1 (stereo not given in full) | 102%
O=[N+]([O-])c1ccc2oc(-c3cccc(O)c3)nc2c1 | -91.7% (active)
O=C(NC(=S)Nc1cccc(-c2ccc(CO)o2)c1)c1cccs1 | -80.9% (active)
CCCCOC(=O)c1[nH]c(C)c(C(=O)OC)c1C | -134% (active)
O=c1c2cc(-c3ccccc3)sc2nc2n1N=C(c1cccs1)CS2 | -105% (active)
CC1CN/C(=C\C(=O)c2ccc(Br)cc2)C(=O)N1 (stereo not given) | 62%
O=C(/C=C/c1ccc(Cl)c([N+](=O)[O-])c1)c1ccc(O)cc1 | -156% (active)
COC(=O)c1ccc(NCC(=O)c2ccccc2)cc1 | -123% (active)
CN(c1ccc2nc3ccccc3c(=O)n2n1)C1CCCCC1 | 119%
COC(=O)c1ccc(/C=N/N2C(C)CCCC2C)cc1 (stereo not given) | -172% (active)
CCOc1cc(/C=C2\SC(N3CCCCC3)=NC2=O)ccc1O | -75.9% (active)

SMILES | activity score
CCCOc1ccc(C(=O)C(CCC(CNCC)C(=O)c2ccc(OCCC)cc2)CNCC)cc1 (stereo not given) | 107%
[O-][n+]1onc2c1CCc1[nH]c(-c3ccccc3)nc1-2 | -130% (active)
COc1cc(/C=N/O)ccc1OCc1ccc([N+](=O)[O-])cc1 | -86.3% (active)
CCCOC1CCCN(C(=O)c2cc(COc3cncc(Cl)c3)on2)C1 (stereo not given) | -219% (active)
C=C(C)CSc1nc(N)c2c3c(sc2n1)CCC3 | -152% (active)
CC(C)(C)c1cc(C(=O)N/N=C/c2ccc([N+](=O)[O-])s2)n[nH]1 | 64%
Cc1c(Cl)cccc1NC(=O)Nc1ccc(C(=O)N2CCCC2)cc1 | -77.6% (active)
CC(/C=N/NC(=O)c1cc(-c2ccc3ccccc3c2)n[nH]1)=C\c1ccco1 | -220% (active)
Cc1c(C(=O)Nc2ccccn2)oc2ccc(Br)cc12 | -122% (active)
Cc1ccccc1-n1c(C)cc(/C=C2\NC(=O)NC2=O)c1C | -131% (active)
CCc1c(C)c2ccc(OC3CCCCC3=O)cc2oc1=O (stereo not given) | -133% (active)
COc1ccc2nc(N3CCCC(O)C3)c(C#N)cc2c1 (stereo not given) | -114% (active)
Cc1ccc(NC(=S)Nc2ncccc2C)c(C)c1 | -199% (active)
CC(C)(C)c1ccc(C(=O)NNC(=O)Cc2ccccc2)cc1 | -84.3% (active)
COc1ccc2nc(NC(=O)NC3CCCCC3)sc2c1 | -186% (active)
COc1ccc2nc(Nc3nc4ccc(NC(C)=O)cc4s3)sc2c1 | -95.5% (active)
COC(=O)c1c(NC(=O)COc2ccc(Cl)cc2Cl)sc2c1CC(C)(C)NC2(C)C | 102%
Brc1ccc2nc(N3CCCC3)sc2c1 | -105% (active)
Cc1cccc(N=Nc2c(C)[nH]n(-c3ccccc3)c2=O)c1 | -126% (active)
CC(C)CNC(=O)C(=O)Nc1ccc(N(C)C)cc1 | -159% (active)
CCOc1ccc(NC(=O)CCNC(=O)c2ccc(Br)cc2)cc1 | -69.9% (active)
CSc1nccc(NC(=O)c2ccc(C(C)(C)C)cc2)n1 | -147% (active)
COc1ccccc1N1CCN(/N=C/c2ccc(O)cc2O)CC1 | -147% (active)
O=[N+]([O-])c1cc(Br)c(O)c(/C=N/Nc2nc3ccccc3s2)c1 | -87.6% (active)
COCn1c(COc2ccccc2)nc2ccccc21 | -65.8% (active)
O=C(Nc1ccc(S(=O)(=O)N2CCOCC2)cc1)c1ccc2ncsc2c1 | -76.4% (active)
CCS(=O)(=O)n1nc(-c2ccc(OC)cc2)nc1SC | -98.6% (active)

SMILES | activity score
O=C(N/N=C/c1ccc([N+](=O)[O-])cc1)c1c[nH]c2ccccc12 | -66.7% (active)
Cc1ccc(-c2nc(-c3cccnc3)sc2CC(=O)Nc2ccc(C)c(Cl)c2)cc1 | 54.1%
Cc1c(C(=O)N2CCCc3ccccc32)sc2nc(-c3ccccc3)cn12 | -83.5% (active)
CCCC1=Nc2cc(C(=O)NCc3ccco3)ccc2Sc2ccccc21 | 87.6%
Clc1ccc(Nc2nc(-c3cccs3)cs2)nc1 | -244% (active)
CSc1ccccc1NC(=O)c1cc(C2CC2)on1 | -116% (active)
CCOC(=O)c1nc(-c2ccc3c(c2)OCO3)[nH]c1C | -109% (active)
CC(=O)c1ccc(NC(=O)c2sc3nc4n(c(=O)c3c2C)CCCCC4)cc1 | -89.5% (active)
N#Cc1c(NC(=O)C2CCCO2)sc2c1CCCCC2 (stereo not given) | -161% (active)
Cc1ccc(N2C(=O)S/C(=C/c3cn(C)c4ccccc34)C2=O)cc1 | -177% (active)
COC(=O)c1c(C)[nH]c(C(=O)/C=C/c2ccc(Cl)cc2)c1C | -131% (active)
CN(CCO)c1ccc(/C=N/Nc2nncc3ccccc23)cc1 | 57.2%
COC(=O)Nc1nc2ccc(Sc3ccccc3)cc2[nH]1 | 59.2%
O=C(NC(Nc1nc2ccc([N+](=O)[O-])cc2s1)(C(F)(F)F)C(F)(F)F)c1ccccc1 | 94.1%
Cc1ccc(SCC(=O)Nc2ccc3c(c2)OCCO3)cc1 | -96.9% (active)
COc1cccc(/C=N/NC(=O)c2[nH]nc3c2CCc2ccccc2-3)c1O | 76.4%
O=C1N=C(N2CCCC2)S/C1=C\c1cccc(Br)c1 | -122% (active)
CCn1c(/C=C/c2ccc([N+](=O)[O-])o2)nc2ccccc2c1=O | -353% (active)
COc1ccc2[nH]c3c(=O)n(Cc4ccco4)cnc3c2c1 | -65.2% (active)
C=C(C)C(=O)O[C@H]1C/C(C)=C\C(=O)/C=C(\C)[C@H](O)[C@@H]2OC(=O)C(=C)[C@@H]21 | -250% (active)
O=S(=O)(c1ccc(Br)cc1)N1CCC(c2nc3ccccc3[nH]2)CC1 | 78.3%
COc1ccc(Nc2ncnc3sc(C)cc23)cc1 | -159% (active)
NS(=O)(=O)c1ccc(Nc2nc(-c3ccccc3)cs2)cc1 | -117% (active)
CCNC(=O)N1CCCC(C(=O)c2ccc(-c3ccccc3)cc2)C1 (stereo not given) | -101% (active)
